Reference: PubChem BioAssay AID1159524 (National Center for Advancing Translational Sciences (NCATS), 2015)
In all, about 410,000 compounds went through this assay and about 5,100 (1.2%) were called active. A call without a number means that no potency is given here. Inconclusive results (about 8%) are left out. Calls follow the shape of the full dose curve; tested in HEK293T cells. The sample as a whole holds a higher share of actives than the screen did.

assay: High Throughput Screening for Foot and Mouth Disease Virus Antivirals; conditions: FMDV antiviral cell-based qHTS; series mostly up to 57.9 µM; also: read-out not given here; nearly all actives have a fitted effect of over 45% in size
Potency is read from the fitted curve at half-maximal effect.

SMILES | Potency | activity change, negative = inhibition
CCc1c(C)sc(NC(=O)C2c3ccccc3Oc3ccccc32)c1C(=O)OC(C)C | inactive | 
COc1ccc(CCC(=O)c2c(O)cc(OC3OC(CO)C(O)C(O)C3O[C@@H]3OC(C)C(O)C(O)C3O)cc2O)cc1O (stereo not given in full) | inactive | 
COc1ccc2c(c1)CCc1c(C(=O)Nc3cc(C)ccc3O)noc1-2 | inactive | 
COc1ccccc1N1CCN(C2C(=O)c3ccccc3N2C(C)=O)CC1 (stereo not given) | inactive | 
Cc1ccc(CN2COc3cc(C)c4c(oc(=O)c5ccccc54)c3C2)cc1 | inactive | 
O=S(=O)(NCC(c1ccccc1)N1CCc2ccccc21)c1ccccc1 (stereo not given) | inactive | 
CCN(CCCNC(=O)CSc1cc(=O)n(C)c2cc(Cl)ccc12)c1cccc(C)c1 | inactive | 
COc1ccccc1CN(C)c1nnnn1-c1ccccc1 | inactive | 
CC(=O)OCC(=O)C1CCC2C3CCC4=CC(=O)CC[C@@]4(C)C3CC[C@]12C (stereo not given in full) | inactive | 
COc1cc(C(=O)Nc2cc(C(F)(F)F)ccc2N2CCOCC2)ccc1O | inactive | 
Cc1ccc2cccc(NC(=O)c3ccc(OC(C)C)cc3)c2n1 | inactive | 
COc1cc(C)c(CN2CCc3nnc(C(C)NC(=O)c4cccnc4)n3CC2)cc1C (stereo not given) | inactive | 
CCCC(=O)Nc1ccc(C(=O)NCCCn2ccnc2)cc1 | inactive | 
COc1ccc(-c2nn(C)c(=O)c3ccccc23)cc1CNC(=O)C1CCCCC1 | inactive | 
Cc1ccc(CN2CCC(CNC(=O)c3cnn(-c4ccc(C)cc4)c3C3CCN(C(=O)OC(C)(C)C)CC3)CC2)cc1 | inactive | 
CCOC(=O)c1cc2cc(-c3c(C(=O)OCC)oc4cc(O)cc(O)c4c3=O)ccc2o1 | 31.6 µM (active) | 
Cc1nc2nc(NCc3cccc(Br)c3)[nH]n2c(=O)c1Cc1ccccc1 | inactive | 
Cc1cccc(NC(=O)Cn2cc(S(=O)(=O)Cc3ccccc3Cl)c3ccccc32)c1 | inactive | 
Cc1ccc(OCC(=O)Nc2ccc(N3CCN(C(=O)c4ccco4)CC3)cc2)c(C)c1 | 15.8 µM (active) | 
O=C(CN1C(=O)c2ccccc2S1(=O)=O)N1CCc2ccccc21 | 0.794 µM (active) | 
CCc1ccc(NC(=O)c2cnc3c(-c4ccccc4)c(C)nn3c2C)cc1 | inactive | 
COc1cc2nc(NCC(C)c3ccccc3)n3nc(-c4ccccc4)nc3c2cc1OC (stereo not given) | inactive | 
COc1cccc(Cn2c(=O)cnc3cncnc32)c1 | inactive | 
CCOc1ccc(NC(=O)c2cn(C3CCCCC3)c(=O)c3c2c2ccccc2n3C)cc1 | inactive | 

SMILES | Potency | activity change, negative = inhibition
COc1ccc(C2=Nn3c(nnc3-c3ccccc3OC)SC2)cc1OC1CCCC1 | 14.1 µM (active) | 
CCC1CN(CCNC(=O)c2ccsc2)Cc2cc(OC)ccc2O1 (stereo not given) | inactive | 
COCCn1c(=O)c(CCc2ccccc2)nc2cnc(N3CCNCC3)nc21 | inactive | 
Nc1nc2[nH]c(=O)c(=O)[nH]c2c(=O)[nH]1 | inactive | 
CCn1c2ccccc2c2nnc(SCC(=O)O)nc21 | inactive | 
O=C(NCC(c1ccc(Cl)cc1)N1CCOCC1)c1ccccc1F (stereo not given) | inactive | 
COC(=O)N1CCC[C@@]2(CCN(C(=O)NC(C)C)C2)C1 | inactive | 
Cc1ccc(CNC(=O)Cn2c(=O)ccc3cc(S(=O)(=O)N4CCCC4)ccc32)cc1 | inactive | 
COc1cccc(CNS(=O)(=O)c2csc(C(N)=O)c2)c1 | inactive | 
CCn1c2ccccc2c2cc(NC(=O)COc3ccc(C)cc3C)ccc21 | inactive | 
O=C(O)C1CCN(c2ncnc3ccc(-c4ccccc4C(F)(F)F)cc23)CC1 | inactive | 
COc1ccc(CNC(=O)c2ccc(NC(=O)N3CC4CCCN4c4ccccc43)cc2)cc1 (stereo not given) | inactive | 
O=C(NCCN1CCOCC1)c1cnn(-c2nccc(-c3cccs3)n2)c1C1CC1 | inactive | 
CCC(C)C(=O)O[C@@H]1C[C@@]2(C)C(c3ccoc3)OC(=O)CC23OC2(C)O[C@@]14[C@@]1(C)C(CC(=O)OC)C5(C)CC1(O)C(O)(C5OC(=O)C1(C)OC1C)C(OC(C)=O)[C@@]34O2 (stereo not given in full) | inactive | 
O=C(Nc1c(-c2ccc(F)cc2)nc2ccccn12)c1cccc(F)c1 | inactive | 
CCC(=O)N1CCc2cc(CNS(=O)(=O)c3ccc(Br)s3)ccc21 | inactive | 
CCc1ccccc1N1CC(c2nc3ccccc3n2CCCCOc2ccccc2)CC1=O (stereo not given) | inactive | 
Cc1ccc(-n2c(SCC(=O)c3ccccc3)nc3c([nH]c4ccccc43)c2=O)cc1 | inactive | 
C=C(C)C1CC=C(CO)CC1 (stereo not given) | inactive | 
O=C(CCN1Cc2ccccc2OC(c2ccccc2)C1)N[C@@H]1CS(=O)(=O)C[C@H]1O (stereo not given in full) | inactive | 
Cc1ccc(N2CCN(C(=O)c3cccs3)CC2)c(C)c1 | inactive | 
Cc1nc2cc(NC(=O)[C@@H]3C[C@@H](Sc4ccccn4)CN3Cc3ccccc3C)ccc2s1 | inactive | 
c1ccc(CN2CC[C@@]3(CCCNC3)C2)cc1 | inactive | 
C/C=C(\C)C(=O)OC1C(OC(=O)C2(C)OC2C)c2cc3ccc(=O)oc3cc2OC1(C)C (stereo not given) | inactive | 

SMILES | Potency | activity change, negative = inhibition
Cc1ccc2c(c1)c1c(c(=O)n(-c3ccccc3)c(=O)n1CC(=O)c1ccc(Cl)cc1)n2C | inactive | 
COc1ccc2c(c1OC)C(=O)OC2Nc1nc(-c2ccccc2)cs1 (stereo not given) | 15.8 µM (active) | 
COc1cccc(-n2c(=O)c3c(C)c(C(=O)N(C)C)sc3n(Cc3cccc(C)c3)c2=O)c1 | inactive | 
O=C(CCCC(=O)N1CCN(c2cccc(Cl)c2)CC1)c1ccccc1 | inactive | 
Cc1noc(C)c1-c1nccc(N2CCOCC2)n1 | inactive | 
CCCc1nc(SCC(=O)Nc2ccccc2OC)c2c(=O)n(C)c(=O)n(C)c2n1 | 25.1 µM (active) | 
CCc1ccc(OCC(=O)N2CCN(CC(=O)Nc3ccccc3Cl)CC2)cc1 | inactive | 
Cc1cccc(C(=O)OC(C)C(=O)NC2CCCc3ccccc32)c1O (stereo not given) | inactive | 
CCc1nc(SCC(=O)Nc2ccccc2OC)n[nH]1 | inactive | 
O=C(c1cn(CC2CCCN(Cc3cc4ccccc4s3)C2)nn1)N1CCCC1 (stereo not given) | inactive | 
COc1cccc(-c2ccc(SCC(=O)N3CCN(c4ccccc4)CC3)nn2)c1 | 12.6 µM (active) | 
COc1ccc(CCNC(=O)C(=O)NCC(c2ccco2)S(=O)(=O)c2cccs2)cc1OC (stereo not given) | inactive | 
O=c1c(-c2ccc(F)cc2)nc2cncnc2n1-c1ccccc1 | inactive | 
Cc1ccc(CSc2nc3ccsc3c(=O)n2CCC(C)C)cc1 | inactive | 
CC1C(C)N(C(=O)CCl)c2ccccc2N1C(=O)CCl (stereo not given) | 3.55 µM (active) | 
CCCC(=O)Nc1ccc(C(=O)N/N=C/c2ccc[nH]2)cc1 | 28.2 µM (active) | 
COc1ccc(-c2noc(-c3ccc(N4CCN(c5ccccc5)CC4)c([N+](=O)[O-])c3)n2)cc1OC | inactive | 
Cn1c(=O)c([N+](=O)[O-])c(Oc2ccccc2)c2ccccc21 | 28.2 µM (active) | 
Cc1cccc2nc(CSc3nc4[nH]ncc4c(=O)n3-c3cccc(Cl)c3)cc(=O)n12 | 15.8 µM (active) | 
CN(Cc1cn(Cc2ccc(C(F)(F)F)cc2)nn1)C1CN(Cc2cn(Cc3ccc(C(F)(F)F)cc3)nn2)S(=O)(=O)C1 (stereo not given) | 17.8 µM (active) | 
Cc1ccc(NC(=O)CSc2nc3c([nH]c4ccccc43)c(=O)n2-c2ccccc2)c(C)c1 | inactive | 
Cc1ccsc1C(=O)OCC(=O)c1cc(C)n(CC2CCCO2)c1C (stereo not given) | 100 µM (active) | 
CCOC(=O)C1CCCN(C(=O)c2ccc(-n3ccc4ccccc43)s2)C1 (stereo not given) | inactive | 
CCCOc1ccc(NC(=O)CC2C(=O)N(c3ccccc3)C(=O)N2Cc2ccco2)cc1 (stereo not given) | inactive | 

SMILES | Potency | activity change, negative = inhibition
CCOc1ccc(NC(=O)CC2C(=O)N(c3cccc(OC)c3)C(=O)N2C2CCCCC2)cc1 (stereo not given) | inactive | 
O=C(c1cccc(Cl)c1)N1CCN(CCc2ccncc2)CC1 | inactive | 
CC(=O)Nc1cc(C(=O)N2CCc3c(Cl)cccc3C2)cc2ncn(CCc3ccccn3)c12 | inactive | 
COc1ncc2nc(-c3ccc(Cl)cc3)c(=O)n(C)c2n1 | inactive | 
CCc1cc2c(NC3CCCC3)ncnc2s1 | 25.1 µM (active) | 
CC(=O)Oc1c2c(c3c(c1CC=C(C)C)O[C@@]14C(=CC5CC1C(C)(C)OC4(C/C=C(\C)C(=O)O)C5=O)C3=O)OC(C)(CCC=C(C)C)C=C2 (stereo not given in full) | 20 µM (active) | 
CCOC(=O)[C@]12Cc3cc(OC)ccc3[C@H]1N(C(C)C)C(=O)c1ccccc12 | 31.6 µM (active) | 
Cc1cccc(NC(=O)N2CCC(CN3CCc4ccccc4C3)CC2)c1C | inactive | 
COc1ccc(Cn2ccnc2SCC(=O)NCc2ccco2)cc1 | inactive | 
Cn1cnc([N+](=O)[O-])c1Sc1n[nH]c(N)n1 | inactive | 
COc1cc(=O)n2c(c1C(=O)NC(C)c1ccco1)CCN(Cc1cc(C)cc(C)c1)CC2 (stereo not given) | inactive | 
N#CCCn1c(=O)c(-c2cc(F)cc(F)c2)nc2cnc(Oc3ccccc3)nc21 | inactive | 
CCCCn1c(N)c(N(CCOC)C(=O)c2cccc(S(=O)(=O)N(C)c3ccccc3)c2)c(=O)[nH]c1=O | inactive | 
COC(=O)C(c1ccccc1)N1CCCCCC1 (stereo not given) | inactive | 
CCCCC/C=C\C/C=C\C/C=C\C/C=C\CCCCCC(=O)NCCO |  | -8.95% [at 6.7 µM] (inactive)
Cn1nccc1C(=O)NCC1CCC2(CCN(Cc3c(O)ccc4ccccc34)CC2)O1 (stereo not given) | inactive | 
COc1cccc(N2CCN(C(=O)Nc3ccc4c(c3)NC(=O)CO4)CC2)c1 | inactive | 
COc1cccc(C(=O)Nc2ccc(-c3cc(C(F)(F)F)nn3-c3ccccc3)cc2)c1 | 12.6 µM (active) | 
C/C(CCc1ccccc1)=N\NC(=O)c1ccc(CN2CCOCC2)cc1 | inactive | 
CCNc1ncc2ncc(=O)n(Cc3cccc(OC)c3)c2n1 | inactive | 
Cc1ccc(OCCCC(=O)N2CCOCC2)c(C)c1 | inactive | 
Cc1ccc2nc(COc3ccc(NC(=O)COc4ccccc4F)cc3)cc(=O)n2c1 | inactive | 
COc1cccc(C(=O)N(Cc2cccc(Cl)c2)Cc2ccco2)c1 | inactive | 
